Compounds without any hit were thinned out: in the full panel of roughly 79,000, 15% have a hit. No stated cut-off is given here; in the data, active means growth inhibition above about 70%; inactive means the rest.
Tests used:
[1] = NCI Yeast Anticancer Drug Screen. Data for the rad50 strain (AID 155);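 further: 0% = growth of vehicle-only cultures of the same strain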; settings: S. cerevisiae rad50 strain growth inhibition; at 50.0 µM; hits give high values
Method in brief: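 Vehicle-treated cultures provide the reference for the growth inhibition reported for compound-exposed, repair-deficient yeast.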

[2] = NCI Yeast Anticancer Drug Screen. Data for the mec2-1 strain (AID 157); settings: S. cerevisiae mec2-1 strain, at 50.0 µM, hits give high values
Method in brief: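 Yeast mec2-1 mutant treated with compound. Readout: growth inhibition vs vehicle controls.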

[3] = NCI Yeast Anticancer Drug Screen. Data for the sgs1 mgt1 strain (AID 161);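 further: 0% = growth of cultures given vehicle only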; settings: S. cerevisiae sgs1 mgt1 strain, at 50.0 µM, hits give high values
Method in brief: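 Inhibition of yeast growth, normalised to vehicle-treated controls, is reported for a strain bearing genetic alterations in DNA damage repair.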

[4] = NCI Yeast Anticancer Drug Screen. Data for the cln2 rad14 strain (AID 165);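 further: 0% = growth equal to vehicle treated cultures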; settings: S. cerevisiae cln2 rad14 strain, at 50.0 µM, hits give high values
Method in brief: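 cln2 rad14 yeast strain; compound exposure; growth inhibition read vs vehicle controls.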

[5] = NCI Yeast Anticancer Drug Screen. Data for the bub3 strain (AID 167); settings: S. cerevisiae bub3 mutant strain, at 50.0 µM, hits give high values
Method in brief: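 Mutant yeast screening strain plus compound; vehicle-treated cultures serve as the 0% inhibition reference.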

[6] = NCI Yeast Anticancer Drug Screen. Data for the mlh1 rad18 strain (AID 175); settings: S. cerevisiae mlh1 rad18 strain growth inhibition; at 50.0 µM; hits give high values
Method in brief: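 Yeast w/ defined DNA-repair lesions; compound exposure; growth vs vehicle controls → % inhibition.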

Measured: growth inhibition

NCC(=O)NC1(C(=O)NCC(=O)O)CCCC1
inactive: [1] -2.45% | [2] -2.2% | [3] -20.9% | [4] -13.9% | [5] 6.5% | [6] 1.3%

CCC(=O)/C=C/c1ccccc1
inactive: [1] -1.55% | [2] -14.2% | [3] -22.1% | [4] -23.9% | [5] -34.5% | [6] -47.6%

CCN(CC)C(=O)CCn1ccc(=O)[nH]c1=O
inactive: [1] -52.4% | [2] -33.4% | [3] -25.8% | [4] 9.55% | [5] -2.75% | [6] -5.35%

Cc1ccc(C(N)=O)cc1
inactive: [1] 20% | [2] -8.65% | [3] -1.55% | [4] -31.1% | [5] 17.9% | [6] 42.1%

Cc1nccnc1N1CCCCC1
inactive: [1] 19.7% | [2] -0.75% | [3] -5.8% | [4] 15.9% | [5] 1.9% | [6] -11.3%

O=C(O)CCSc1ccc([N+](=O)[O-])cc1
inactive: [1] -7.3% | [2] -18.6% | [3] -4.75% | [4] -44.1% | [5] -11.5% | [6] 52.6%

O=C(O)c1c[nH]c2ccc([N+](=O)[O-])cc2c1=O
inactive: [1] -21% | [2] -12.8% | [3] -11.9% | [4] 11.7% | [5] -14% | [6] -7.95%

O=C1C(O)=C(Br)C(=O)C(O)=C1Br
inactive: [1] 6.2% | [2] -12.2% | [3] 10.1% | [4] -12.1% | [5] 15.4% | [6] 11.6%

CCC1(O)C(=O)c2ccccc2N(c2ccccc2)C1=O (stereo unspecified)
inactive: [1] 9.05% | [2] 3.7% | [3] 4% | [4] -5.85% | [5] 8.3% | [6] 18.2%

CNc1nnnn1C1OC(CO)C(O)C1O (stereo unspecified)
inactive: [1] -2.15% | [2] -8.9% | [3] -9.6% | [4] 9.35% | [5] -10.7% | [6] -21.4%

Cc1ccc(N=Nc2ccc(C)cc2NC(=O)c2ccc(Cl)cc2)cc1
inactive: [1] -3.15% | [2] 10.2% | [3] 17.1% | [4] -7.8% | [5] 32.3% | [6] 8.85%

c1ccc(-c2nc3ccccc3nc2-c2ccc(-c3nc4ccccc4nc3-c3ccccc3)cc2)cc1
inactive: [1] 8.2% | [2] -0.6% | [3] -9% | [4] 4.6% | [5] 1.85% | [6] -18.8%

Cc1cccc2c(SCCCCCCSc3c4ccccc4nc4c(C)cccc34)c3ccccc3nc12
inactive: [1] -2.25% | [2] -8.1% | [3] -26.7% | [4] -21.5% | [5] -2.7% | [6] 7.05%

N#CCc1c(F)c(F)c(F)c(F)c1F
inactive: [1] 6.8% | [2] 5.75% | [3] 14.4% | [4] 3.2% | [5] 10.5% | [6] 2.6%

C=CCOC(=O)CCCCC(=O)OCC=C
inactive: [1] 3.1% | [2] 4.15% | [3] 3.65% | [4] 6.1% | [5] 19.9% | [6] 0.1%

O=C(O)COc1ccccc1Cl
inactive: [1] 34.6% | [2] 13.3% | [3] 22.5% | [4] 19.8% | [5] 26.1% | [6] 11.8%

O=C1OC(c2ccc([N+](=O)[O-])cc2)=N/C1=C\c1cccc([N+](=O)[O-])c1
inactive: [1] 23.1% | [2] 20.9% | [3] 36.2% | [4] 38.2% | [5] 22.1% | [6] 52%

O=NNc1ccc(S(=O)(=O)c2ccccc2)cn1
inactive: [1] 49.1% | [2] 13.9% | [3] -27.9% | [4] 12.1% | [5] -26.6% | [6] 5.2%

CC(=O)Nc1ccc(C(=O)N2C(=N)C(C#N)=C(O)/C2=C\c2ccc(Cl)c(Cl)c2)cc1
inactive: [1] -7.3% | [2] -5.7% | [3] -18.4% | [4] 1.3% | [5] -20.8% | [6] 2.15%

C/C=C1\CN2CCc3c([nH]c4ccccc34)C2CC1CCO (stereo unspecified)
inactive: [1] -16.8% | [2] -10.9% | [3] -5.4% | [4] 12.7% | [5] -26.7% | [6] -24.9%

CC(=O)Oc1ccc2c(=O)c(C(C)=O)coc2c1
inactive: [1] 7.45% | [2] -11.3% | [3] -3.15% | [4] 14.4% | [5] 4.2% | [6] 14.7%

O=C(O)/C(=C/C=C/c1ccccc1)c1csc(-c2nc(/C(=C\C=C\c3ccccc3)C(=O)O)cs2)n1
inactive: [1] 22% | [2] 13.3% | [3] 19.4% | [4] 16.9% | [5] 19.1% | [6] 9.15%

Oc1cccc(C=NCCN=Cc2cccc(O)c2O)c1O.[Fe]
inactive: [1] -9.35% | [2] -5.7% | [3] 4.65% | [4] -39.7% | [5] 13.2% | [6] 1.15%

CN(C)CC1CCC/C1=N/OC(=O)c1ccccc1 (stereo unspecified)
inactive: [1] 6.85% | [2] -6.7% | [3] -20% | [4] -17.9% | [5] -6.4% | [6] 16.9%

O=C1O[C@@H]2C3COC(O)[C@](O)(O3)[C@@H]2/C1=C\c1ccc(O)cc1 (stereo partly specified)
inactive: [1] 20.1% | [2] 10.4% | [3] 8.4% | [4] 5.25% | [5] 8.45% | [6] 9.4%

CCCCCCCCCCCCCCCc1cc(=O)n(-c2ccc(NC(C)=O)cc2)n1C
inactive: [1] -2% | [2] -23.8% | [3] -12.6% | [4] 3.1% | [5] -1% | [6] -9.7%

O=C(c1cccc(C(=O)N(c2ccccc2)C2CCCCC2)c1)N(c1ccccc1)C1CCCCC1
inactive: [1] -2.65% | [2] -6.35% | [3] -1.55% | [4] -6.65% | [5] -1.3% | [6] -27.9%

Cc1cccc(NC(=O)O/N=C(\Cl)C(C)C)c1
inactive: [1] -13.8% | [2] -34.9% | [3] 70% | [4] 0.4% | [5] 35.4% | [6] -43.4%

O=S(=O)(O)c1ccccc1
inactive: [1] -16.6% | [2] -8.5% | [3] -6.05% | [4] -2.25% | [5] 0.15% | [6] 1.25%

COc1ccc(NC(=O)CCC2=CC(=O)CC(c3ccccc3)O2)cc1 (stereo unspecified)
inactive: [1] 2.9% | [2] 9.65% | [3] 2.35% | [4] 25.3% | [5] -8.45% | [6] -5.05%

CC(C)(Oc1ccc(/C=C/C(=O)c2ccc(Cl)cc2)cc1)C(=O)Nc1c(Cl)cccc1Cl
inactive: [1] 0.85% | [2] -2.05% | [3] 2.6% | [4] 12.1% | [5] 12.8% | [6] 19%

CC1OC(CO)C2OC(C)OCC2O1 (stereo unspecified)
inactive: [1] -14.2% | [2] -13.9% | [3] -12.8% | [4] -18.1% | [5] 5.75% | [6] 3.95%

Nc1nc2[nH]c(=O)cnc2c(=O)[nH]1
inactive: [1] -17.8% | [2] -32.3% | [3] -26.2% | [4] -0.1% | [5] -27.5% | [6] -20.7%

O=C(O)c1cccc(S(=O)(=O)NCCO)c1
inactive: [1] -11.3% | [2] -8.25% | [3] -20.8% | [4] -1.9% | [5] -36.1% | [6] 8.5%

O=C1N(c2ccccc2)C2(O)C(=O)c3ccccc3C2(O)N1c1ccccc1 (stereo unspecified)
inactive: [1] -10% | [2] -2.15% | [3] 15.6% | [4] 16.5% | [5] 3.1% | [6] -4.5%

COc1cc(C(c2ccc(N(Cc3ccccc3)Cc3ccccc3)cc2NC(C)=O)c2ccc(N(Cc3ccccc3)Cc3ccccc3)cc2NC(C)=O)ccc1O
inactive: [1] 2.75% | [2] 2.05% | [3] -11.4% | [4] -8.2% | [5] -5.1% | [6] 38.2%

O=S(=O)(c1ccc(Br)cc1)N1CCN(S(=O)(=O)c2ccc(Br)cc2)CC1
inactive: [1] -24.4% | [2] -23.9% | [3] -35.2% | [4] -43.2% | [5] -23.4% | [6] -10.1%

O=C(O)C1(Br)CC1(c1ccccc1)c1ccccc1 (stereo unspecified)
inactive: [1] 28.2% | [2] 5.25% | [3] 3.65% | [4] -14.1% | [5] -0.7% | [6] 26.1%

CCOC(=O)C(O)C(O)C(O)C(O)C(=O)OCC (stereo unspecified)
inactive: [1] 5.6% | [2] -8.15% | [3] 1.9% | [4] -2.35% | [5] -7.7% | [6] -8.75%

COc1ccc(C(=O)CC(=O)CCC(=O)Nc2ccc(Cl)cc2Cl)cc1
inactive: [1] 26.4% | [2] 19.1% | [3] 20.9% | [4] 19.8% | [5] 8.2% | [6] 7.75%

CCOC(OCC)N(C)C
inactive: [1] -14.9% | [2] -5.25% | [3] -3.05% | [4] -4.8% | [5] -5.5% | [6] -26.8%
